Reference: the supplement of paper PMC10849652
Targets with a hit are over-represented here; the source holds about 7,900 in all. About 0.6% of all pairs of compound and target were hits.

Legend:
Assay in all cases: log2 fold change, soluble protein after heating vs DMSO (PISA); higher = thermal stabilisation; K562 cells, 10 uM, 30 min; active = over 0.2 and 3.5 SD of the protein, either way, in both replicates (recomputed)
saracatinib = compound: CN1CCN(CCOc2cc(OC3CCOCC3)c3c(Nc4c(Cl)ccc5c4OCO5)ncnc3c2)CC1 [saracatinib]
In short: (§1)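 Values are thermal stability changes relative to control samples and are taken from duplicates. They are stated as log2 fold changes. Before quantification by TMTpro 16plex LC-MS/MS with equalised channel sums, K562 cells at 2×10^6 cells/mL were treated with 10 μM compound for 30 min, heated in aliquots for 3 min across 48°C-58°C, pooled, extracted in PBS with 0.5% NP-40 at 4°C, and centrifuged at 21,000xg for 90 min to give the soluble supernatant.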

sotrastaurin = compound: CN1CCN(c2nc(C3=C(c4c[nH]c5ccccc45)C(=O)NC3=O)c3ccccc3n2)CC1 [sotrastaurin]
In short: as §1

alvocidib = compound: CN1CC[C@H](c2c(O)cc(O)c3c(=O)cc(-c4ccccc4Cl)oc23)[C@H](O)C1 [alvocidib]
In short: as §1

Tubastatin A = compound: CN1CCc2c(c3ccccc3n2Cc2ccc(C(=O)NO)cc2)C1 [Tubastatin A]
In short: as §1

[1] = compound: CNC(=O)C1=CC=CC=C1NC2=NC(=NC=C2Cl)NC3=C(C=C(C=C3)N4CCOCC4)OC
In short: as §1

defactinib = compound: CNC(=O)c1ccc(Nc2ncc(C(F)(F)F)c(NCc3nccnc3N(C)S(C)(=O)=O)n2)cc1 [defactinib]
In short: as §1

rucaparib = compound: CNCc1ccc(-c2[nH]c3cc(F)cc4c3c2CCNC4=O)cc1 [rucaparib]
In short: as §1

[2] = compound: CNc1nc(-c2ccc3c(N)n[nH]c3c2)cc(N2C[C@@H](C(=O)NC3CCCCC3)CC[C@H]2C)n1
In short: as §1

encorafenib = compound: COC(=O)N[C@@H](C)CNc1nccc(-c2cn(C(C)C)nc2-c2cc(Cl)cc(NS(C)(=O)=O)c2F)n1 [encorafenib]
In short: as §1

[3] = compound: COC(=O)[C@H](CCSC)NC(=O)C1=C(C=C(C=C1)NC[C@H](CS)N)C2=CC=CC=C2
In short: as §1

[4] = compound: COC1=CC=C(C=C1)CN2C=CC3=C2C=C(C=C3)C(=O)NO
In short: as §1

filanesib = compound: CON(C)C(=O)N1N=C(c2cc(F)ccc2F)S[C@@]1(CCCN)c1ccccc1 [filanesib]
In short: as §1

zotarolimus = compound: CO[C@H]1C[C@@H]2CC[C@@H](C)[C@@](O)(O2)C(=O)C(=O)N2CCCC[C@H]2C(=O)O[C@H]([C@H](C)C[C@@H]2CC[C@H](n3cnnn3)[C@H](OC)C2)CC(=O)[C@H](C)/C=C(\C)[C@@H](O)[C@@H](OC)C(=O)[C@H](C)C[C@H](C)/C=C/C=C/C=C/1C [zotarolimus]
In short: as §1

idasanutlin = compound: COc1cc(C(=O)O)ccc1NC(=O)[C@@H]1N[C@@H](CC(C)(C)C)[C@](C#N)(c2ccc(Cl)cc2F)[C@H]1c1cccc(Cl)c1F [idasanutlin]
In short: as §1

alisertib = compound: COc1cc(Nc2ncc3c(n2)-c2ccc(Cl)cc2C(c2c(F)cccc2OC)=NC3)ccc1C(=O)O [alisertib]
In short: as §1

[5] = compound: COc1cc2nc(-c3cc(F)ccc3O)nc(N[C@@H]3CNC[C@H]3C(C)(C)O)c2cc1OC
In short: as §1

gefitinib = compound: COc1cc2ncnc(Nc3ccc(F)c(Cl)c3)c2cc1OCCCN1CCOCC1 [gefitinib]
In short: as §1

[6] = compound: COc1cccc2cc(-c3nc([C@H]4CC[C@H](C(=O)O)CC4)n4ncnc(N)c34)[nH]c12
In short: as §1

lapatinib = compound: CS(=O)(=O)CCNCc1ccc(-c2ccc3ncnc(Nc4ccc(OCc5cccc(F)c5)c(Cl)c4)c3c2)o1 [lapatinib]
In short: as §1

pictilisib = compound: CS(=O)(=O)N1CCN(Cc2cc3nc(-c4cccc5[nH]ncc45)nc(N4CCOCC4)c3s2)CC1 [pictilisib]
In short: as §1

Measured: log2 fold change

WDCP (UniProt Q9H6R7)
Chain of UniProt Q9H6R7 (Q9H6R7 whole entry, looked up): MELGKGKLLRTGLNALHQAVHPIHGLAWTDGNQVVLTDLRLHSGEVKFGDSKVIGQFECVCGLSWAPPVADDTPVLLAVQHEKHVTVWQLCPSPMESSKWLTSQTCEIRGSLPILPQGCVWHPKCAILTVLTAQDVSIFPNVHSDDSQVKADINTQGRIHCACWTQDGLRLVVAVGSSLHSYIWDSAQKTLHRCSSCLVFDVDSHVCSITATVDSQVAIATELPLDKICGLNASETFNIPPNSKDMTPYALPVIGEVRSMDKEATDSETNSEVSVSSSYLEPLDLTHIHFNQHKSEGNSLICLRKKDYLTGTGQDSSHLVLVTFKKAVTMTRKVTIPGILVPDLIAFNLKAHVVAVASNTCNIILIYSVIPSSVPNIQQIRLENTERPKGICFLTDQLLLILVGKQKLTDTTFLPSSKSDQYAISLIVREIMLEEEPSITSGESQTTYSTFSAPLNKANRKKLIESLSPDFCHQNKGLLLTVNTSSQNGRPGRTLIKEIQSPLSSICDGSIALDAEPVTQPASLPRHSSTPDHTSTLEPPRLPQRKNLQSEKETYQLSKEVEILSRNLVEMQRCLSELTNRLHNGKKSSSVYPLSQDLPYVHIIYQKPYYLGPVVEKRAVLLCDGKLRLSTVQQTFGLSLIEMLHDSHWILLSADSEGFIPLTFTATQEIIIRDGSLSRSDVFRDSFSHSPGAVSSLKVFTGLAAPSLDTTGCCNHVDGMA
inactive: saracatinib -0.039 | sotrastaurin -0.034 | alvocidib 0.054 | Tubastatin A -0.032 | [1] 0 | defactinib -0.016 | rucaparib 0.14 | [2] -0.02 | encorafenib 0.043 | [3] -0.006 | [4] -0.028 | filanesib -0.029 | zotarolimus 0.094 | idasanutlin -0.049 | alisertib -0.074 | [5] 0.072 | gefitinib -0.061 | [6] -0.049 | lapatinib -0.037 | pictilisib 0.126

TRMT2A (UniProt Q8IZ69)
inactive: saracatinib -0.011 | sotrastaurin -0.076 | alvocidib -0.045 | Tubastatin A -0.005 | [1] -0.049 | defactinib -0.031 | rucaparib 0.084 | [2] 0.094 | encorafenib 0.056 | [3] -0.094 | filanesib 0.061 | zotarolimus 0.016 | idasanutlin 0.04 | alisertib -0.051 | [5] -0.158 | gefitinib -0.006 | [6] -0.071 | lapatinib 0.016 | pictilisib -0.096
active: [4] -0.322

UBE4B isoform 4 (UniProt O95155)
inactive: saracatinib 0.018 | sotrastaurin -0.038 | alvocidib -0.104 | Tubastatin A 0.016 | [1] 0.02 | defactinib -0.071 | rucaparib -0.077 | [2] -0.058 | encorafenib 0.01 | [3] -0.001 | [4] 0.04 | filanesib -0.009 | zotarolimus -0.008 | idasanutlin -0.031 | alisertib -0.035 | [5] 0.021 | gefitinib -0.048 | [6] 0.021 | lapatinib -0.01 | pictilisib 0.063

TRAPPC3 (UniProt O43617)
Chain of UniProt O43617 (O43617 whole entry, looked up): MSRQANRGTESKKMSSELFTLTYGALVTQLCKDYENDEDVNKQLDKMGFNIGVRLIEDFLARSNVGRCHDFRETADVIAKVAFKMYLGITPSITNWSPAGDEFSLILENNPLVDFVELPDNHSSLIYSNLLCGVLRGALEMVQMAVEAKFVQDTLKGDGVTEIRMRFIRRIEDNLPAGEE
inactive: saracatinib 0.063 | sotrastaurin 0.001 | alvocidib -0.071 | Tubastatin A -0.026 | [1] 0 | defactinib -0.072 | rucaparib -0.056 | [2] -0.014 | encorafenib 0.015 | [3] 0.013 | [4] -0.141 | filanesib -0.069 | zotarolimus -0.037 | idasanutlin -0.025 | alisertib -0.055 | [5] 0.012 | gefitinib 0.007 | [6] 0.067 | lapatinib 0.023 | pictilisib 0.023

VARS2, A0A0G2JL52
inactive: saracatinib 0.007 | sotrastaurin -0.019 | alvocidib -0.005 | Tubastatin A -0.026 | [1] -0.019 | defactinib -0.005 | rucaparib 0.02 | [2] 0.012 | encorafenib -0.004 | [3] -0.041 | [4] 0.061 | filanesib -0.078 | zotarolimus 0.001 | idasanutlin -0.04 | alisertib -0.01 | [5] -0.017 | gefitinib -0.009 | [6] 0.064 | lapatinib 0.022 | pictilisib 0.024

WDR11 (UniProt Q9BZH6)
active: rucaparib -0.382
inactive: saracatinib -0.079 | sotrastaurin 0.059 | alvocidib 0.06 | Tubastatin A -0.029 | [1] -0.021 | defactinib 0.016 | [2] -0.052 | encorafenib -0.034 | [3] 0.017 | [4] -0.069 | filanesib 0.027 | zotarolimus -0.058 | idasanutlin -0.124 | alisertib -0.062 | [5] 0.104 | gefitinib -0.016 | [6] 0.094 | lapatinib -0.094 | pictilisib 0.094

WASHC2A (UniProt Q641Q2)
inactive: saracatinib 0.013 | sotrastaurin 0.001 | alvocidib 0.052 | Tubastatin A 0.016 | [1] 0.015 | defactinib 0.01 | rucaparib 0.045 | [2] -0.039 | encorafenib 0.019 | [3] 0.017 | [4] 0.007 | filanesib 0.019 | zotarolimus -0.053 | idasanutlin 0.063 | alisertib -0.065 | [5] -0.011 | gefitinib -0.009 | [6] -0.005 | lapatinib 0.02 | pictilisib 0.038

WASHC2C, A0A096LPC5
inactive: saracatinib -0.116 | sotrastaurin -0.09 | alvocidib 0.071 | Tubastatin A -0.02 | [1] -0.019 | defactinib -0.121 | rucaparib 0.114 | [2] -0.02 | encorafenib 0.035 | [3] 0.052 | [4] -0.072 | filanesib 0.057 | zotarolimus -0.062 | idasanutlin 0.146 | alisertib -0.042 | [5] 0.305 | gefitinib 0.018 | [6] 0.098 | lapatinib -0.141 | pictilisib 0.048

XPO6 (UniProt Q96QU8)
Chain of UniProt Q96QU8 (Q96QU8 whole entry, looked up): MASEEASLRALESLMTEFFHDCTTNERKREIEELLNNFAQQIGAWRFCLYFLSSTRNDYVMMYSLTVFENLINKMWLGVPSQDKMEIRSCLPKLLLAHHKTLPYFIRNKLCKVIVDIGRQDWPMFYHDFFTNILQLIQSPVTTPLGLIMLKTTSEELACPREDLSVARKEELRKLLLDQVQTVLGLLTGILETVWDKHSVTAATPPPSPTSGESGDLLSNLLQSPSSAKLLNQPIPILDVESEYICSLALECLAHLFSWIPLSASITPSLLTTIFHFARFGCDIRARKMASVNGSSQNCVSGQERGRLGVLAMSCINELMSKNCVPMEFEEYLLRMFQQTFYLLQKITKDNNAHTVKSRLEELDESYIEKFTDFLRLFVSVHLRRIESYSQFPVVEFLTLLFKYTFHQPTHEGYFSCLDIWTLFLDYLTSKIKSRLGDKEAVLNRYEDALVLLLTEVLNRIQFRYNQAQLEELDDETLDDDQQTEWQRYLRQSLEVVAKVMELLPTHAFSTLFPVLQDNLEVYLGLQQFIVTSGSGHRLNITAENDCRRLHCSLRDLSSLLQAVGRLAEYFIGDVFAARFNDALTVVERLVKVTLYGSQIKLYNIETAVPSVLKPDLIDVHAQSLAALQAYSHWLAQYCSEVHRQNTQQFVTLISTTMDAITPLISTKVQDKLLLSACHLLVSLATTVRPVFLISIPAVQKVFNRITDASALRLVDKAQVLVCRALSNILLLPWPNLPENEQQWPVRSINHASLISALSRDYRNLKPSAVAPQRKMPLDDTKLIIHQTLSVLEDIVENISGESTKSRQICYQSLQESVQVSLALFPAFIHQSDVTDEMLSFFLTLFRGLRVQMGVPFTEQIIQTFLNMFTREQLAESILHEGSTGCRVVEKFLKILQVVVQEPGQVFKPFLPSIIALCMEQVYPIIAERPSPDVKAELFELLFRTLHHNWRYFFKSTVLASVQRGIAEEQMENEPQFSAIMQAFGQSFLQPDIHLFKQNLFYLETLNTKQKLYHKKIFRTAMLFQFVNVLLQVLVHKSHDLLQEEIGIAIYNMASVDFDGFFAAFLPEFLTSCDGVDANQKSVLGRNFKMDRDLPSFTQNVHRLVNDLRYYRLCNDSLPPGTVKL
inactive: saracatinib -0.012 | sotrastaurin -0.119 | alvocidib -0.115 | Tubastatin A -0.009 | [1] 0.036 | defactinib -0.104 | rucaparib 0.076 | [2] 0.037 | encorafenib 0.015 | [3] -0.03 | [4] -0.453 | filanesib -0.074 | zotarolimus 0.047 | idasanutlin -0.079 | alisertib 0.171 | [5] 0.064 | gefitinib -0.029 | [6] -0.052 | lapatinib -0.055 | pictilisib -0.025

XPOT (UniProt O43592)
Chain of UniProt O43592 (O43592 whole entry, looked up): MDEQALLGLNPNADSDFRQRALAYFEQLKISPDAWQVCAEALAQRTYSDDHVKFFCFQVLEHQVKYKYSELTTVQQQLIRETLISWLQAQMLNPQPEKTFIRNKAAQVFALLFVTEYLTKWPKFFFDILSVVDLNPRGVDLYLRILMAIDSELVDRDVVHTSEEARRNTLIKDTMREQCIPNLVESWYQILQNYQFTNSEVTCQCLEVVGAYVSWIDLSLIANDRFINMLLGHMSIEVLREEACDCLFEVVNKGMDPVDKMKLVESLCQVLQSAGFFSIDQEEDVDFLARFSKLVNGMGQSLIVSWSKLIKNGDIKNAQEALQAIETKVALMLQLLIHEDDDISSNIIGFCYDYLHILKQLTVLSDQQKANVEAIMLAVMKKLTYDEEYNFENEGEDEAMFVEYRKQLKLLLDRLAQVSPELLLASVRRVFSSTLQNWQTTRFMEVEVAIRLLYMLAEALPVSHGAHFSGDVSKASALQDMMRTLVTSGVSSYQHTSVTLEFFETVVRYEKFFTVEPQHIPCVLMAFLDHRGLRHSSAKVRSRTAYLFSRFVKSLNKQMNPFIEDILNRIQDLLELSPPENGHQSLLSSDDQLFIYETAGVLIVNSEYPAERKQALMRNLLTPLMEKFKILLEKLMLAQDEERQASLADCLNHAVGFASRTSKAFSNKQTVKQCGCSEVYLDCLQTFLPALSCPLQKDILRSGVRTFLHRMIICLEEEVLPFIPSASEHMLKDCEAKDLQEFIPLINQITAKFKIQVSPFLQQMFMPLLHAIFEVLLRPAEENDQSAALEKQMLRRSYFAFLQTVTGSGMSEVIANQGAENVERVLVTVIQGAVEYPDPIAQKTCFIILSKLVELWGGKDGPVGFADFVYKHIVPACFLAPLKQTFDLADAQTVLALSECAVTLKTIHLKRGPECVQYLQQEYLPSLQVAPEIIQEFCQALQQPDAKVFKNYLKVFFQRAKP
inactive: saracatinib 0.017 | sotrastaurin -0.102 | alvocidib -0.023 | Tubastatin A 0.026 | [1] 0.076 | defactinib -0.022 | rucaparib 0.005 | [2] -0.116 | encorafenib 0.076 | [3] -0.044 | [4] 0.011 | filanesib -0.052 | zotarolimus 0.022 | idasanutlin -0.073 | alisertib -0.059 | [5] 0.033 | gefitinib -0.023 | [6] -0.046 | lapatinib -0.028 | pictilisib 0.023

VTI1B (UniProt Q9UEU0)
Chain of UniProt Q9UEU0 (Q9UEU0 whole entry, looked up): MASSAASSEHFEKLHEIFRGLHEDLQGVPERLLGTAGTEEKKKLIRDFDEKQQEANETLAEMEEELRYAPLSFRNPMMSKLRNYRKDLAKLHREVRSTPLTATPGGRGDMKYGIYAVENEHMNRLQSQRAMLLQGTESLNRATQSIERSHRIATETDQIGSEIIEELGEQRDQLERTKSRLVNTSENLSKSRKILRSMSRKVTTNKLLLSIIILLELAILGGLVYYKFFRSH
inactive: saracatinib 0.041 | sotrastaurin 0.07 | alvocidib 0.055 | Tubastatin A -0.046 | [1] -0.008 | defactinib 0.005 | rucaparib 0.004 | [2] -0.091 | encorafenib 0 | [3] 0.046 | [4] -0.089 | filanesib -0.027 | zotarolimus -0.063 | idasanutlin -0.026 | alisertib 0.046 | [5] 0 | gefitinib -0.023 | [6] 0.137 | lapatinib 0.002 | pictilisib 0.061

XRCC5 (UniProt P13010)
Chain of UniProt P13010 (P13010 whole entry, looked up): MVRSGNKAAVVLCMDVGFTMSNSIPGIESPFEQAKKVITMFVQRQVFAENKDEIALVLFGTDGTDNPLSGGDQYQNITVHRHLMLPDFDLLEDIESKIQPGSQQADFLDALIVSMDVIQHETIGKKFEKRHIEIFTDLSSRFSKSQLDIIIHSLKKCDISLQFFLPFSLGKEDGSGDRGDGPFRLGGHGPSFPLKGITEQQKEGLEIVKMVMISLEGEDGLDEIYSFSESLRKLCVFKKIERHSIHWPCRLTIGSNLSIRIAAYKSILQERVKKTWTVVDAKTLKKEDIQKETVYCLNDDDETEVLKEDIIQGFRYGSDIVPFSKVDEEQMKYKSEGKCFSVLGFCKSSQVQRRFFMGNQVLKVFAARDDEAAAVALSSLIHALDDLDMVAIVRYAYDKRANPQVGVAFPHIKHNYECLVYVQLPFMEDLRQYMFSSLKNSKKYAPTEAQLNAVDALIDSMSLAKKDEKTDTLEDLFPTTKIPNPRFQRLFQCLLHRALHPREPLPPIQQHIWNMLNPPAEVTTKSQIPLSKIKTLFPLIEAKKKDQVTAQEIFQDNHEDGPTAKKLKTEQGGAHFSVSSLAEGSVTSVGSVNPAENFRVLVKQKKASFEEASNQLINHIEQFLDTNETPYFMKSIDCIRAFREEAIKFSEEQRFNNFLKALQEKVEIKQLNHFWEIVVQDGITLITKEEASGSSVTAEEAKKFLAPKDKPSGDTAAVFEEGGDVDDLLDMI
inactive: saracatinib -0.057 | sotrastaurin -0.332 | alvocidib -0.214 | Tubastatin A 0.173 | [1] -0.032 | defactinib -0.37 | rucaparib 0.07 | [2] 0.048 | encorafenib 0.21 | [3] -0.067 | [4] 0.19 | filanesib -0.049 | zotarolimus 0.087 | idasanutlin 0.014 | alisertib 0.061 | [5] -0.232 | gefitinib 0.076 | [6] -0.087 | lapatinib 0.024 | pictilisib -0.047

TP53BP1 isoform 2 (UniProt Q12888)
inactive: saracatinib 0.01 | sotrastaurin -0.112 | alvocidib -0.081 | Tubastatin A 0.116 | [1] 0.061 | defactinib -0.073 | rucaparib 0.025 | [2] -0.022 | encorafenib 0.059 | [3] 0.036 | [4] 0.006 | filanesib 0.059 | zotarolimus 0.054 | idasanutlin 0.04 | alisertib 0.046 | [5] -0.089 | gefitinib -0.014 | [6] -0.041 | lapatinib 0.028 | pictilisib 0

UHRF1BP1L (UniProt A0JNW5)
inactive: saracatinib -0.01 | sotrastaurin 0 | alvocidib -0.037 | Tubastatin A 0.031 | [1] -0.051 | defactinib -0.024 | rucaparib -0.052 | [2] 0.05 | encorafenib -0.02 | [3] -0.029 | [4] -0.027 | filanesib 0.038 | zotarolimus 0.093 | idasanutlin -0.073 | alisertib -0.08 | [5] 0.179 | gefitinib 0.05 | [6] 0.034 | lapatinib -0.006 | pictilisib -0.046

VPS35L (UniProt Q7Z3J2)
Chain of UniProt Q7Z3J2 (Q7Z3J2 whole entry, looked up): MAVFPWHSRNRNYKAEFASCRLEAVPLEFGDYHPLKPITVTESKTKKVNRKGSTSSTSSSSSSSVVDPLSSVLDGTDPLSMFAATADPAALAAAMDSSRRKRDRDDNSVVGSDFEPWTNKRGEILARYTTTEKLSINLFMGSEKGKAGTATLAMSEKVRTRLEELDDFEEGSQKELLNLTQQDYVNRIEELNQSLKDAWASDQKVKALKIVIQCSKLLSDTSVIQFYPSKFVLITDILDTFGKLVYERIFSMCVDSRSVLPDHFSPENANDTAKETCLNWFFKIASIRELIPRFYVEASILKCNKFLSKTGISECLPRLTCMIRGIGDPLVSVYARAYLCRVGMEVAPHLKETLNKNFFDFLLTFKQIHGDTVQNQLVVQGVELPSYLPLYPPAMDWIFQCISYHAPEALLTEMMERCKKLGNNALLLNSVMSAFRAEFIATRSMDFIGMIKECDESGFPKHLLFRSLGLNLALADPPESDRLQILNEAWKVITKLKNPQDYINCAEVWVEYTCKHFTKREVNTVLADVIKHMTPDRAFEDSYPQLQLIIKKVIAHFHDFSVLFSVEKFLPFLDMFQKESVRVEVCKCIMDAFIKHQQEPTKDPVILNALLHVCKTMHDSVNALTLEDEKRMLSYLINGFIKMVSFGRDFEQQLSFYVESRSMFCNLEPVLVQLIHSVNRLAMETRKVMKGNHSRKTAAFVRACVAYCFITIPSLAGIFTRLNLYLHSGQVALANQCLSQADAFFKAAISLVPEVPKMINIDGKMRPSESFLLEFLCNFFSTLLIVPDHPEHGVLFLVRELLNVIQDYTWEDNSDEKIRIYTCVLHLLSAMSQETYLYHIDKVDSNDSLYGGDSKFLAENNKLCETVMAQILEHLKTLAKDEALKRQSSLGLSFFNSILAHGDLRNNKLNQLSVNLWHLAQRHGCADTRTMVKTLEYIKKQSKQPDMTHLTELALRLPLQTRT
inactive: saracatinib 0.013 | sotrastaurin -0.141 | alvocidib 0.17 | Tubastatin A -0.015 | [1] -0.016 | defactinib -0.081 | rucaparib 0.018 | [2] 0.045 | encorafenib -0.001 | [3] -0.037 | [4] 0.028 | filanesib 0.049 | zotarolimus -0.016 | idasanutlin -0.118 | alisertib 0.041 | [5] 0.058 | gefitinib 0.059 | [6] -0.032 | lapatinib -0.05 | pictilisib 0.061

TMEM161B (UniProt Q8NDZ6)
inactive: saracatinib 0.048 | sotrastaurin 0.037 | alvocidib -0.037 | Tubastatin A -0.007 | [1] -0.043 | defactinib -0.061 | rucaparib 0.013 | [2] -0.049 | encorafenib -0.023 | [3] -0.05 | [4] -0.055 | filanesib -0.008 | zotarolimus -0.035 | idasanutlin -0.16 | alisertib 0.006 | [5] 0.013 | gefitinib 0.087 | [6] -0.015 | lapatinib -0.056 | pictilisib 0.097
